According to PubChem BioAssay AID485270 (The Scripps Research Institute Molecular Screening Center, 2010):
In all, about 330,000 compounds went through this assay and about 5,800 (1.8%) were called active. For the sample, actives were picked, then their nearest neighbours and some compounds at random. Values without a mark were called inactive. Rule as the data show it: active = inhibition mostly above about 38% (no sharp cut-off); inactive = mostly below about 40%.

What follows are molecules tested against Orexin/Hypocretin receptor type 1 (Homo sapiens) (UniProt O43613) (assay: antagonists of human orexin 1 receptor (OX1R) (AID 485270;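 also: 0% = agonist challenge alone and 100% = reference antagonist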)). Settings: OX1R-expressing cells, FRET antagonist read-out; at 6.6 µM; active compounds read high.
Sequence of Orexin/Hypocretin receptor type 1 (Homo sapiens) (O43613 whole entry, looked up): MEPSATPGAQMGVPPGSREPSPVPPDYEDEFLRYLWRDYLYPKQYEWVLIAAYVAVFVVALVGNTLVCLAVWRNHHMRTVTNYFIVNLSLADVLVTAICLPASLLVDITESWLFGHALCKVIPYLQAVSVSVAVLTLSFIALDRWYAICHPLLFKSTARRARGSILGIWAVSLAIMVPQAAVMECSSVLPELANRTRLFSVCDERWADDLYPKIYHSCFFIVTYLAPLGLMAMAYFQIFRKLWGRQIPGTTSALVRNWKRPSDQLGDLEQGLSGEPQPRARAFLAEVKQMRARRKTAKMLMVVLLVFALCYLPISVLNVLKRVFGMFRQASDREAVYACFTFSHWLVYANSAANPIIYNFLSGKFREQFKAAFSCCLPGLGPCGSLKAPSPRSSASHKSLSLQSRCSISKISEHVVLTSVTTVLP

| SMILES | inhibition |
| --- | --- |
| COc1ccc(Cl)cc1NC(=O)[C@@H]1CCCN1C(=O)c1cccs1 | 1.43% |
| COc1cccc(NC(=O)CN(C)C(=O)c2ccccc2CCc2ccccc2)c1 | 67.5% (active) |
| CC(=NNC(=O)c1ccc2nc[nH]c2c1)c1ccc(Br)cc1 | 4.88% |
| CC(=O)Nc1ccc(S(=O)(=O)NCC(=O)OCC(=O)c2ccc[nH]2)cc1 | 7.15% |
| CC1CCCN(C(=O)CN2C(=O)c3ccccc3S2(=O)=O)C1 (configuration not stated) | 1.18% |
| O=C(Nc1ccc(Br)cn1)c1ccc([N+](=O)[O-])o1 | 64.5% (active) |
| CCN(C[C@H]1N[C@@](CC)(C(=O)OC)[C@H]2C(=O)N(C)C(=O)[C@@H]12)C(=O)Nc1ccc(F)cc1 | -4.34% |
| CCC(=O)OCCNc1nc(-c2ccccc2)nc2ccccc12 | 48.8% (active) |
| CCN(c1ccccc1)S(=O)(=O)c1ccc(C(=O)Nc2ccccc2OC)cc1 | 14% |
| C[C@H]1CN([C@@H](C)CO)C(=O)Cc2cc(NC(=O)Cc3ccccc3)ccc2O[C@H]1CN(C)S(=O)(=O)c1cccs1 | 8.68% |
| Cc1ccc(NC(=O)C2CC2)cc1S(=O)(=O)N1CCOCC1 | 5.49% |
| CCN(CC)S(=O)(=O)c1ccc(N2CCCC2)c(NC(=O)c2ccc([N+](=O)[O-])o2)c1 | 25.5% |
| CCOc1ccc(N(CC(=O)NCc2ccc(OC)cc2)S(=O)(=O)c2c(C)noc2C)cc1 | 0.77% |
| Cc1ccc(S(=O)(=O)NC[C@H]2O[C@@H](n3cnc4c(N)ncnc43)[C@H](O)[C@@H]2O)s1 | -6.3% |
| COc1cc(C(=O)Nc2oc(-c3ccccc3)c(-c3ccccc3)c2C#N)cc(OC)c1OC | 24.6% |
| C=CCn1c(SCC(=O)NCc2ccccc2)nnc1-c1cc(Br)ccc1O | 13.4% |
| COc1ccc(CCNC(=O)COC(=O)c2ncc(Cl)c(Cl)c2Cl)cc1OC | 9.72% |
| N#Cc1cc([N+](=O)[O-])ccc1NC(=O)COC(=O)c1cnccn1 | 30.6% |
| COc1ccc(CCC(=O)N2CCN(S(=O)(=O)c3ccc(OC)cc3)CC2)cc1 | 3.59% |
| Cc1ccc(C(=O)Nc2ccccc2-c2ccccc2)cc1S(=O)(=O)Nc1ccccc1 | 5.71% |
| COc1ccc(C(=O)COC(=O)c2c(C)noc2C)cc1Cl | 3.93% |
| Clc1ccccc1SCc1nc2ccccc2[nH]1 | 24.1% |
| O=C(O[C@@H]1[C@H](Cc2ccccc2)NS(=O)(=O)[C@H]2C[C@@H]3C=C[C@]12O3)c1ccccc1Br | 52.4% (active) |
| O=C(Cc1ccccc1)n1nc(-c2ccccc2)nc1NCc1ccco1 | 16.1% |
| CC(=O)c1c(C)[nH]c(C(=O)COC(=O)CCOc2ccc(C)cc2)c1C | 11.2% |
| COc1ccc(NC(=O)c2ccccc2[N+](=O)[O-])cc1OC | 10.8% |
| Cc1occc1C(=O)Nc1cccc(S(=O)(=O)N2CCOCC2)c1 | 4.81% |
